Source: PubChem
ELG1 repair inh: qHTS screen for small molecules that inhibit ELG1-dependent DNA repair in human embryonic kidney (HEK293T) cells expressing luciferase-tagged ELG1 | AID 504467, 2011 | Potency, µM (titrated, usually from 46.1 µM), for inactives: at the top dose activity change, negative = inhibition, usual class: inhibitors | 2.3% of 330,000 active | HEK293T ELG1-luciferase reporter, luminescence, 16 h; DNA damage induced by 5-fluorouridine; further: on the % scale 0 is the no-effect control and ±100 the full control effect; nearly all actives have a fitted effect of over 55% in size
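Step one: seed 2,000 cells per well. Step two: pin-transfer compound or DMSO alongside 5-fluorouridine. Step three: incubate 16 hr, 37 °C, 5% CO2. Step four: add ONE-Glo, wait 30 min, read luminescence.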
MCF10A rerep: A quantitative high throughput screen for small molecules that induce DNA re-replication in MCF 10a normal breast cells; MCF 10A DNA re-replication, Hoechst nuclear intensity, 48 h; Potency, µM (doses to about 46.1 µM), for inactives: at the top dose activity, positive = re-replication, hits mostly activators; 2.9% of 350,000 active; AID 624296, 2012; further: % of control where 0% means no effect; nearly all actives have a fitted effect of over 50% in size
KB-3-1 cytotox: qHTS assay for MDR1-selective chemotherapeutics: Primary screen using the parental adenocarcinoma cell KB-3-1; 1.4% of 400,000 active; Potency, µM (highest dose often 46.1 µM), actives largely listed as cytotoxic; KB-3-1 viability, CellTiter-Glo ATP luminescence, 72 h; AID 1347075, 2019; further: on the % scale 0 is the no-effect control and ±100 the full control effect; nearly all actives have a fitted effect of over 60% in size
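Screening of KB-3-1 cells (DMEM, 10% FBS, phenol-red free) ran from lowest to highest compound concentration; after 72 h at 37 °C viability was read luminescently and curves fitted.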
KB-V1 cytotox: qHTS assay for MDR1-selective chemotherapeutics: Primary screen using the drug-selected MDR subline cells KB-V1; KB-V1 MDR cells viability, CellTiter-Glo, 72 h; Potency, µM (top dose mostly 46.1 µM), usual class: cytotoxic; 3.4% of 400,000 active; further: on the % scale 0 is the no-effect control and ±100 the full control effect; nearly all actives have a fitted effect of over 60% in size
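KB-V1, DMEM (no phenol red) + 10% FBS; cpd pin-transferred, titration series; 72 h, 37 degrees C; CellTiter-Glo, luminescence. Data normalized, curve-fit.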
SW480 rereplic: A quantitative high throughput screen for small molecules that induce DNA re-replication in SW480 colon adenocarcinoma cells. SW480 DNA re-replication, Hoechst DNA content imaging, 48 h. Potency, µM (highest dose often 46.1 µM), for the others: top-dose re-replication activation, hits mostly activators. 1.8% of 340,000 active; further: % of control where 0% means no effect; nearly all actives have a fitted effect of over 55% in size
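Image-based read-out: total Hoechst fluorescence of nuclei (405 nm excitation, 500-530 nm emission), with hits raising the fraction of high-intensity nuclei. SW480 colon cells incubated 48 hr with compounds at 37 C.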
Active calls of the source: *; i = inactive; ? = inconclusive; · = no result given; ! = a repeat was not active; [ ] = dose if it differs, or a comment. Hits are enriched below; roughly 8.2% of the tested compounds scored in any of these assays. The call rests on the fitted dose curve; in most records, active means well fitted curve in the direction sought with a large enough effect; inconclusive means small, poorly fitted or top-dose-only effect, or another doubt; inactive means no such curve, though single readings can be large; an effect the other way counts as inactive or inconclusive. Potency means the concentration at half of the fitted maximal effect.

SMILES	ELG1 repair inh	MCF10A rerep	KB-3-1 cytotox	KB-V1 cytotox	SW480 rereplic
COc1ccc(S(=O)(=O)Nc2ccccc2C(=O)NC(C)C)cc1OC	-4%	-4%	i	i	-3%
COc1ccc(-c2nc(CSCC(=O)NC3CCCc4ccccc43)c(C)o2)cc1OC (stereo unspecified)	16µM*	?	i	?	0%
CCCC[n+]1ccn(-c2nc3c([N+](=O)[O-])cccc3n2C)c1	5%	11%	i	i	2%
CCCCNc1c(-c2ccc(OC)c(SC(C)CC)c2)nc2ccc(C)cn12 (stereo unspecified)	7.3µM*	?	?	18µM*!	13%[9.22 µM]
CC1CN(C(=S)Nc2ccccc2)C(C)CN1C=O (stereo unspecified)	·	9%	i	i	-8%
O=C(O)c1c(-c2ccc(Cl)cc2)cn2ccccc12	?	?	i	i	18µM*
CCOC(=O)c1c(S(=O)(=O)N2CCC(C(=O)Nc3ccc(C)cn3)CC2)c(C)n(C)c1C	·	·	i	?	·
O=C(Nc1ccc(Cn2nnc3ccccc32)cc1)c1ccco1	-21%	23%	16µM*	16µM*	-9%
COc1cc(C(C(=O)NC2CCCCC2)N(Cc2cccs2)C(=O)Cc2c[nH]c3ccccc23)cc(OC)c1OC (stereo unspecified)	15µM*	7%	?	16µM*	-8%
C[C@@H]1C[C@H](Nc2ccccc2)c2ccccc2N1C(=O)c1cccnc1	?	13µM*	?	?	?
Cc1ccc(Sc2ncccc2C(=O)NC2CCCCCC2)cc1C	5%	-2%	i	i	1%
Cc1cc(NC(=O)c2c(F)cccc2Cl)n(-c2nc3ccccc3[nH]2)n1	21µM*	10µM*	i	i	-5%[9.22 µM]
O=C(c1sc2ccccc2c1Cl)N(Cc1ccccc1Cl)C1CCS(=O)(=O)C1 (stereo unspecified)	-23%	23%	?	8.2µM*	-2%
COc1ccc(OC)c(NC(=O)c2nc(SCc3ccccc3F)ncc2Cl)c1	·	·	i	i	·
CCNC(=O)c1c(NC(=O)Cc2coc3ccc(CC)cc23)sc2c1CCCC2	·	·	i	i	·
COc1ccc(CCNC(=O)c2ccc(CSc3ccc(Cl)cc3)o2)cc1OC	·	·	·	i	·
O=C(NCc1ccccc1)c1ccc(F)c(S(=O)(=O)N2CCOCC2)c1	-5%	1%	i	i	2%
CCC(C)[C@H](NC(=O)Nc1ccc2c(c1)OCCO2)C(=O)OC (stereo partly specified)	9%	1%	i	i	-5%
COC(=O)CSc1nc2sc3c(c2c(=O)n1-c1ccc(C)cc1)CC(C(C)C)OC3 (stereo unspecified)	·	·	i	i	·
Cc1cc(Cl)ccc1OCC(=O)Nc1ccccc1C(=O)N1CCOCC1	?	2%	?	?	-4%
O=C(Nc1nc2c(s1)CCCC2)c1cccs1	?	16%	?	?	-5%
CCCCSC(=S)NC1CCS(=O)(=O)C1 (stereo unspecified)	?	23µM*	i	i	?
O=C1OCC/C1=C\NCCCCCCCCN/C=C1\CCOC1=O	·	·	i	i	·
Oc1ccc(/C=N\Nc2cc(N3CCOCC3)nc(N3CCOCC3)n2)c(O)c1	10µM*	?	?	i	?
CCN1C(=O)c2cccc3c(S(=O)(=O)NCc4ccccc4)ccc1c23	?	16µM*	i	i	?
SMILES	ELG1 repair inh	MCF10A rerep	KB-3-1 cytotox	KB-V1 cytotox	SW480 rereplic
C=CCN(C(=O)C1CC(=O)N(C2CCCC2)C1)c1nc(-c2ccc(S(C)(=O)=O)cc2)cs1 (stereo unspecified)	?	18%	18µM*	2.9µM*	-9%
CC(=O)c1ccc(OCC(=O)c2cc(C)n(-c3ccc4c(c3)OCO4)c2C)cc1	?	6%	?	8.2µM*	2%
CCOc1ccccc1NC(=O)Cc1noc2ccc(C)cc12	·	·	i	i	·
CCOC(=O)C1CCN(C(=O)C2CCN(S(=O)(=O)c3ccc4c(c3)CC(C)N4C(C)=O)CC2)CC1 (stereo unspecified)	10µM*	1%	i	i	-9%
Cc1ccc(NC(=O)O/N=C/c2c(C)nn(C(C)(C)C)c2C)cc1Cl	?	?	i	i	2%
CC(C)c1cccc(-c2ccc3c(c2)S(=O)(=O)c2cccc(C(=O)NCc4ccccc4)c2C3=O)c1	?	?	?	?	-6%
Cc1cc(C)cc(NC(=O)c2ccc(S(=O)(=O)NCc3cccnc3)cc2)c1	?	-1%	i	i	-12%
Cc1cc(S(=O)(=O)Nc2ccc(O)c(Sc3nc4ccccc4s3)c2)ccc1Cl	·	·	?	18µM*	·
CCOC(=O)c1ccc(NC(=O)c2nc[nH]c2C(=O)NCCCCNC(=O)c2[nH]cnc2C(=O)Nc2ccc(C(=O)OCC)cc2)cc1	?	6%	i	i	-10%
COc1ccc(Cc2c(-c3ccccc3)nc3c(C)cc(Br)cn23)c(C)c1	·	·	?	i	·
COc1cnc(-c2ccccn2)nc1Oc1c(C)cccc1C	?	?	i	?	?
O=S(=O)(Nc1ccc(-c2nc3cccnc3s2)cc1)c1ccc(Cl)s1	?	8.2µM*	i	i	-2%
O=C(Nc1ccccc1Cl)c1ccc(=O)[nH]n1	20%	9%	7.3µM*	8.2µM*	?
Clc1cccc(Cl)c1Cn1cnc2c(N3CCCCCC3)ncnc21	?	-4%	i	8.2µM*	?
CN(C)S(=O)(=O)Oc1ccc(C(=O)Nc2cccc(C(F)(F)F)c2)cc1	21µM*	5%	?	i	11%
CCN(Cc1ccccc1)S(=O)(=O)c1cc(C(=O)NCC2CCCCC2)ccc1OC	23µM*	5%	i	i	9%
COc1ccc(S(=O)(=O)c2c(SC)nn(CC(=O)Nc3cccc(C)c3C)c2N)cc1	·	·	i	i	·
CN(C)c1ccc(-c2nn3c(-c4ccccc4Cl)nnc3s2)cc1	?	?	0.58µM*	1.2µM*	1µM*
COc1ccccc1N1CCN(C(=O)CN2C(=O)COc3ccc(S(=O)(=O)N4CCOCC4)cc32)CC1	·	·	i	i	·
CCc1ccc(NC(=O)C2=CC(c3ccc(OC)c(OC)c3)=NS(=O)(=O)N2C)cc1	13µM*	2%	i	i	-7%
